# From PMC5540273 (PLoS ONE, 2017)
# What was measured:
# Details in all cases: concentration: 1 μM, replicates: in singlicate; n = 1
# HIPK4 = test system: HIPK4
# HPK1 = test system: HPK1
# HUNK = test system: HUNK
# ICK = test system: ICK
# IGF1R = test system: IGF1R
# IKK-alpha = test system: T1, IKK-alpha
# T1 construct: gene CHUK
# IKK-beta = test system: T2, IKK-beta
# T2 construct: gene IKBKB
# IKK-epsilon = test system: T3, IKK-epsilon
# T3 construct: gene IKBKE
# INSRR = test system: INSRR
# INSR = test system: INSR
# 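Further: KINOMEscan kinase panel screen.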
Compound,%Inh (HIPK4),%Inh (HPK1),%Inh (HUNK),%Inh (ICK),%Inh (IGF1R),%Inh (IKK-alpha),%Inh (IKK-beta),%Inh (IKK-epsilon),%Inh (INSRR),%Inh (INSR)
COc1ccc(Nc2nccc(N3CCC(NC(=O)C(C)c4ccc(Cl)cc4)C3)n2)cc1 (centres unmarked) [GSK1379735],9%,51%,0%,18%,0%,0%,0%,0%,28%,11%
Cn1cncc1-c1cc2c(Nc3ccc(OCc4ccccc4)cc3)ncnc2cn1 [GW281179],0%,25%,8%,5%,4%,0%,6%,4%,0%,2%
Cc1c(Cn2c3ccccc3n3c(=O)cc(N4CCOCC4)nc23)cccc1C(F)(F)F [GSK2306394],0%,5%,0%,6%,33%,35%,27%,0%,11%,0%
CS(=O)(=O)CCNCc1nc(-c2ccc3ncnc(Nc4ccc5c(cnn5Cc5ccccc5)c4)c3c2)cs1.Cl.Cl [GW569716],0%,32%,28%,2%,19%,38%,8%,0%,0%,0%
O=C1NC(=O)C(c2ccc(Cl)cc2)=C1Nc1ccc(O)cc1 [SB-340867],0%,35%,0%,0%,0%,0%,0%,0%,0%,0%
COc1cc2ncnc(Nc3cccc(Br)c3)c2cc1OC.Cl [GI230329],68%,50%,6%,3%,0%,0%,0%,18%,0%,0%
CNc1nc(-c2ccc3c(N)n[nH]c3c2)cc(N2C[C@@H](C(=O)NC3CCCCC3)OC[C@H]2C)n1 [GSK2375584],0%,14%,21%,12%,8%,0%,0%,30%,0%,6%
CC(=O)c1cccc(NC(=O)NC2CCN(c3ccnc(Nc4ccc(F)cc4)n3)C2)c1 (centres unmarked) [GSK1379710],0%,50%,0%,5%,0%,4%,1%,33%,0%,12%
O=C(Nc1n[nH]c2nc(-c3cccs3)c(Br)cc12)C1CCCC1 [SB-743341],4%,14%,23%,65%,3%,0%,0%,4%,26%,2%
CNc1cc(-c2ccc3c(N)n[nH]c3c2)nc(N)n1 [GSK2224810],14%,41%,5%,12%,0%,6%,0%,39%,0%,19%
Cn1cncc1C(=O)NC1CCN(c2ccnc(Nc3ccc(F)cc3)n2)C1 (centres unmarked) [GSK1379717],0%,68%,0%,31%,0%,25%,17%,33%,0%,10%
Cc1ccc(NC(=O)c2ccc(Cl)cc2)cc1-c1ccc(C(=O)Nc2ccncc2)cc1 [GSK1398467],0%,36%,8%,0%,11%,12%,6%,15%,0%,0%
COc1ccc(Nc2nccc(N3CCC(NC(=O)C(C)c4ccc(Cl)cc4)CC3)n2)cc1 (centres unmarked) [GSK1379812],0%,39%,10%,0%,0%,0%,0%,100%,0%,15%
COc1cccc(NC(=O)Nc2ccc(C)c(-c3ccc(C(=O)Nc4ccncc4)cc3)c2)c1 [GSK1398474],27%,78%,2%,17%,12%,0%,84%,22%,0%,0%
CNc1nc(-c2ccc3c(N)n[nH]c3c2)cc(N2C[C@@H](C(=O)Nc3ccccc3)CC[C@H]2C)n1 [GSK2298859],0%,18%,0%,0%,11%,0%,0%,24%,0%,0%
COc1ccc2cc(-c3nc(-c4ccccc4C(C)C)[nH]c3-c3ccncc3)ccc2c1 [SB-660566],0%,37%,0%,22%,9%,19%,26%,14%,1%,5%
COc1ccc(Nc2nccc(N3CCC(NC(=O)c4cc5ccccc5s4)C3)n2)cc1 (centres unmarked) [GSK1379738],0%,48%,0%,10%,0%,21%,25%,28%,0%,5%
